Bioassay records as filed in PubChem.
Pol kappa inh-1: qHTS for Inhibitors of Polymerase Kappa. purified Pol kappa, fluorescent DNA synthesis assay, 10 min. 0.53% of 400,000 active. DNA polymerase kappa (Homo sapiens), Q9UBT6. Potency, µM (titrated, usually from 107 µM), for the others: at the highest dose activity, negative = inhibition, actives largely listed as inhibitors; also: potency is read from the fitted curve at half-maximal effect; % is scaled to controls: 0 for no effect and ±100 for the full control effect
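50 nM final substrate added after 15 min RT preincubation of 10 nM Pol kappa with compound; fluorescence read at 0 and 10 min.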
Pol eta inh-1: qHTS for Inhibitors of Polymerase Eta | DNA polymerase eta (Homo sapiens), Q9Y253 | recombinant Pol eta, fluorescent DNA replication assay | Potency, µM (highest dose often 114 µM), for inactives: at the top dose activity change, negative = inhibition, actives largely listed as inhibitors | 1.2% of 390,000 active; also: potency is read from the fitted curve at half-maximal effect; % is scaled to controls: 0 for no effect and ±100 for the full control effect
Target sequence (Q9Y253 whole entry, looked up): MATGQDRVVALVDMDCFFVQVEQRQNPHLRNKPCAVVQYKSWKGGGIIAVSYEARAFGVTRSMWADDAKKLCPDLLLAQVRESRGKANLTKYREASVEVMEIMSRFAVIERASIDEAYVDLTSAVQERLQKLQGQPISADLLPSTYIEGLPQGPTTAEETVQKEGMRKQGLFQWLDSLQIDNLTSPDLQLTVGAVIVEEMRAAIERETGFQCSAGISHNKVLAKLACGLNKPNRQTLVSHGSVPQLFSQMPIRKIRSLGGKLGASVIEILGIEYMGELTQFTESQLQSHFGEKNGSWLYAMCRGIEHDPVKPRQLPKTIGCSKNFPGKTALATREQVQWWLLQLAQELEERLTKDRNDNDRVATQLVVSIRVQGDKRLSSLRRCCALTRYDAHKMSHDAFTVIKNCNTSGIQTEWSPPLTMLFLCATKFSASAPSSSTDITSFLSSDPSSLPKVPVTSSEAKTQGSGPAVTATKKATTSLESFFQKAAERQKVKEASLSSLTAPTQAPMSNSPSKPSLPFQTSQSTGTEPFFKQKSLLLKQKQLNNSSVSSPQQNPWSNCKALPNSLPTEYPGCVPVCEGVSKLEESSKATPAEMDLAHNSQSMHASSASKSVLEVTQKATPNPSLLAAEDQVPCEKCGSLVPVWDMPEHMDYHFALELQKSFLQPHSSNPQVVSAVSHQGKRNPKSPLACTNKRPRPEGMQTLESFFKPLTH
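Pol eta at 10 nM preincubated with compounds 15 min at room temperature; reaction started with fluorescent substrate (50 nM final) and read kinetically at 0 and 10 min.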
POLB inh: qHTS Assay for Inhibitors of DNA Polymerase Beta | P06746 | Pol beta primer extension/strand displacement, fluorescence kinetic | Potency, µM (titrated, usually from 114 µM), for the others: at the highest dose activity change, negative = inhibition, usual class: inhibitors | 1.3% of 340,000 active; also: potency is read from the fitted curve at half-maximal effect; % is scaled to controls: 0 for no effect and ±100 for the full control effect
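Homogeneous kinetic assay of primer extension and strand displacement by 10 nM Pol beta, preincubated 15 min at room temperature with compound before 50 nM substrate (final) was added. Read at 0 and 10 min; four-parameter Hill fit.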
WRN helicase inh: qHTS for Inhibitors of WRN Helicase | Bifunctional 3'-5' exonuclease/ATP-dependent helicase WRN (Homo sapiens), Q14191 | Potency, µM (series often up to 114 µM), without a hit: at the top dose activity change, negative = inhibition, actives largely listed as inhibitors | 0.46% of 360,000 active | WRN helicase unwinding, fluorescent forked duplex, kinetic; also: potency is read from the fitted curve at half-maximal effect; % is scaled to controls: 0 for no effect and ±100 for the full control effect; nearly all actives have a fitted effect of over 55% in size
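Kinetic fluorescence helicase assay: unwinding of a quenched forked DNA duplex (100 nM final) with 2 mM ATP final raises red fluorescence (525/598 nm). Compounds sat 15 min at room temperature with 20 nM WRN beforehand.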
PI5P4Ka inh: qHTS for Inhibitors of phosphatidylinositol 5-phosphate 4-kinase (PI5P4K); Phosphatidylinositol 5-phosphate 4-kinase type-2 alpha (Homo sapiens), P48426; PI5P4Kalpha enzyme, ADP-Glo luminescence, 60 min; hits give low values; max response, %; 1.2% of 330,000 active; AID 652105, 2013; active = max response of -50% or lower; inconclusive = between -30% and -50%; inactive = -30% or higher; also: value at the top dose of about 77 µM; % is scaled to controls: 0 for no effect and ±100 for the full control effect
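qHTS, 1536-well: enzyme/substrate mix, compound by pin tool, 5 microM ATP final; RT 60 min; ADP-Glo reagents 1 (45 min) then 2 (30 min); luminescence.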
Pol iota inh: qHTS for Inhibitors of Polymerase Iota; DNA polymerase iota (Homo sapiens), Q9UNA4; Pol iota fluorescent replication assay, 10 min; Potency, µM (series often up to 115 µM), inactives show at the top dose activity, negative = inhibition, actives largely listed as inhibitors; 1% of 390,000 active; also: potency is read from the fitted curve at half-maximal effect
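Fluorescent replication assay read twice, at 0 min and 10 min after adding 50 nM (final) substrate. Enzyme (10 nM) and compounds were first incubated 15 min at room temperature; enzyme-free buffer wells were negative controls.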
GALK inh confirm: Confirmation Assay for Inhibitors of Human Galactokinase (GALK). purified GALK, Kinase-Glo ATP depletion luminescence. shares compounds with Pol eta inh-1. Potency, µM (doses to about 115 µM), for inactives: top-dose activity, negative = inhibition, hits mostly inhibitors. 70% of 150 active
Redox cycling: Confirmatory Assay for Inhibitors of Human Galactokinase (GALK): Phenol-HRP redox assay counterscreen; shares compounds with Pol eta inh-1; Phenol red-HRP H2O2 redox cycling, absorbance 600 nm; Potency, µM (series often up to 115 µM), inactives show at the highest dose activity change, negative = H2O2 signal, usual class: inhibitors; 40% of 150 active; AID 2035, 2009
HEK293 tox: Secondary Assay for Inhibitors of Human Galactokinase (GALK): HEK-293 Cell Viability Assay; shares compounds with Pol eta inh-1; HEK-293 viability, ATP luminescence (CellTiter-Glo), 24/48 h; 10% of 170 active; Potency, µM (titrated, usually from 46.1 µM), for the others: top-dose activity change, negative = cytotoxicity, actives largely listed as inhibitors; also: potency is read from the fitted curve at half-maximal effect; % is scaled to controls: 0 for no effect and ±100 for the full control effect
Pol kappa inh-2: qHTS for Inhibitors of Polymerase Kappa: Confirmatory Assay for Cherry-picked Compounds; shares compounds with Pol eta inh-1; 76% of 920 active; purified Pol-kappa, fluorescent strand-displacement substrate; Potency, µM, usual class: inhibitors; also: potency is read from the fitted curve at half-maximal effect
Pol eta inh-2: qHTS for Inhibitors of Polymerase Eta: Confirmatory Assay for Cherry-picked Compounds; shares compounds with Pol eta inh-1; Pol eta primer extension, TAMRA/BHQ fluorescence, 10 min; Potency, µM, usual class: inhibitors; 64% of 2,600 active; AID 720502, 2013; also: potency is read from the fitted curve at half-maximal effect
Active calls of the source: *; i = inactive; ? = inconclusive; · = not tested or not shown; [ ] = dose if it differs, or a comment. Hits are enriched below; roughly 2.8% of the tested compounds scored in any of these assays. Unless noted, calls follow the shape of the dose curve; as a rule, active = well fitted curve in the direction sought with a large enough effect; inconclusive = small, poorly fitted or top-dose-only effect, or another doubt; inactive = no such curve, though single readings can be large; an effect the other way counts as inactive or inconclusive.

SMILES	Pol kappa inh-1	Pol eta inh-1	POLB inh	WRN helicase inh	PI5P4Ka inh	Pol iota inh	Pol eta inh-2	others
COc1ccc(CN(C(=O)COc2ccccc2)c2ccccc2C(=O)O)cc1	-1%	-14%	26%	8%	-8	23%	·
COC/C=C/C1=CC2=CC(=O)C(C)(OC(=O)C3CCCC3)C(=O)C2=CO1 (stereo unspecified)	50µM*	20µM*	40µM*	79µM*	-65*	?	48*
O=C(c1ccc2c(c1)N(Cc1c(F)cccc1Cl)C(=O)c1ccccc1S2)N1CCCC1	-13%	-29%	-1%	·	·	5%	·
COc1ccccc1/C=C1\SC(=S)N(CCC(=O)Nc2ccc(C(=O)O)c(O)c2)C1=O	-34%	35µM*	79µM*	-11%[11.6 µM]	?	?	?	Pol kappa inh-2=?
CCc1noc(C)c1C(=O)N1CCN(S(=O)(=O)c2ccc(Cl)s2)CC1	6%	-11%	·	2%	4	30%	·
COc1ccc(-c2ccc(CN3C(C)C(=O)N(Cc4cn(CCC5OCCO5)nn4)CCS3(=O)=O)cc2)cc1 (stereo unspecified)	·	28µM*	·	-8%[11.6 µM]	?	·	?	Pol kappa inh-2=?
O=C(/C=C/c1ccco1)NC(=S)Nc1ccccc1O	?	-8%	22µM*	-8%[11.6 µM]	-17	?	?
Cc1cc(S(=O)(=O)Nc2nc(CN3CCOCC3)nc3sc4c(c23)CCC4)cc(C)c1C	?	18µM*	·	?	-30	25µM*	?	Pol kappa inh-2=?
O=C(O)c1ccc(C(=O)c2ccc3c(c2)C(=O)N(Cc2ccco2)C3=O)cc1	-17%	20µM*	-12%	-23%[57.1 µM]	-71*	-20%	?
S=C(NCC1CCCO1)NC1CCCC1 (stereo unspecified)	-10%	2%	1%	9%	5	25%	·
CC(/C=C1\SC(=S)N(CCC(=O)Nc2cccc(C(=O)O)c2)C1=O)=C\c1ccccc1	-14%	?	?	79µM*	-77*	-12%	?	Pol kappa inh-2=?
Cc1ccc(S(=O)(=O)N2CC3C(=O)C[C@@H](c4ccccc4)N(S(=O)(=O)c4ccc(CCCOCCOCCNC(=O)OC(C)(C)C)cc4)C3CC2c2ccccc2)cc1 (stereo partly specified)	·	·	·	0%	6	·	·
O=C(CSc1nnc(NC(=O)c2c(F)cccc2F)s1)NCc1ccc(F)cc1	-10%	-3%	·	-17%	-4	9%	·
Cn1nc(-c2ccc(OCC(=O)Nc3ccc(Cl)cc3)cc2)c2ccccc2c1=O	-19%	-11%	7.9µM*	·	·	-6%	·	Pol kappa inh-2=42*
O=C(O)c1ccc(-c2nc(-c3ccc(Cl)c(Cl)c3)cs2)cc1	11%	-15%	10%	10%	-3	-5%	·
CSCC[C@H](NC(=O)[C@H](CC(C)C)NC(=O)CNC(=O)[C@H](Cc1ccc(O)cc1)NC(=O)[C@H](Cc1ccccc1)NC(=O)[C@H](CCC(N)=O)NC(=O)[C@H](CCC(N)=O)NC(=O)[C@@H]1CCCN1C(=O)[C@H](CCCCN)NC(=O)[C@@H]1CCCN1C(=O)[C@@H](N)CCCN=C(N)N)C(N)=O	13%[60.1 µM]	·	·	·	·	·	·
COc1cccc(NC(=S)NC(=O)/C=C/c2ccco2)c1	?	45µM*	40µM*	?	-54*	28µM*	48*	Pol kappa inh-2=17*
O=C(O)CC(C(=O)O)c1ccc(OCCCCOc2ccc(C(CC(=O)O)C(=O)O)cc2)cc1 (stereo unspecified)	79µM*	18µM*	?	-14%[11.6 µM]	1	79µM*	9.5*	Pol kappa inh-2=9.5*
O=C(NCCN1CCOCC1)c1ccc2ccccc2c1	2%	-16%	29%	1%	3	22%	·
O=C1CCCN1C(=O)CSc1ncnc2sccc12	-44%	20µM*	·	?	-25	45µM*	76*	Pol kappa inh-2=?
CCOC(=O)/C=C/C(=O)Nc1ccc(S(=O)(=O)Nc2nccs2)cc1	-39%	45µM*	-2%	-8%[11.6 µM]	-3	25µM*	?
Cc1ccc(-c2cc(-c3ccccc3)c3c(N)c(S(C)(=O)=O)sc3n2)cc1	-21%	-12%	-19%	-8%	9	11%	·
O=C(Nc1ccc2cn[nH]c2c1)c1c(Cl)cccc1Cl	-9%	-10%	-8%	-6%	-24	16%	·
COc1cccc(C2C=C(c3ccc(Br)s3)Nc3ncnn32)c1OC (stereo unspecified)	-11%	-5%	-15%	-7%	-9	9%	·
CC(=C\C(=O)O)/C(=C/c1ccco1)C(=O)O	?	?	?	2%[11.6 µM]	-4	?	·
O=C1NC(C(=O)O)=CC(c2ccc([N+](=O)[O-])cc2)N1 (stereo unspecified)	-6%	-11%	25%	3%	-22	3%	·
Cc1cc(N2CCN(C)CC2)nc2ccc(NC(=O)Nc3cccc(Cl)c3)cc12	-7%	-22%	9%	·	·	-5%	·
CC1(C)N=C(/C=N/O)CN1O	1%	-13%	-3%	2%[57.1 µM]	-8	1%	·
Cc1cccc(-c2n[nH]c(=S)n2/N=C/c2ccco2)c1	2%	20%	-1%	1%	4	18%	·
